High-throughput results (PubChem BioAssay)
FLuc counter: counter-screen for miR-21 project: firefly luciferase inhibitors or activators | P08659 | purified FLuc, Km substrates, luminescence inhibition | Potency, µM (titrated, usually from 57.5 µM), for inactives: at the highest dose activity change, negative = inhibition, most hits filed as inhibitors | 360,000 tested, 6.9% active | AID 588342;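 also: plate controls were vehicle for no effect and reference inhibitor for full effect; nearly all actives have a fitted effect of over 55% in size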
Target sequence (P08659 whole entry, looked up): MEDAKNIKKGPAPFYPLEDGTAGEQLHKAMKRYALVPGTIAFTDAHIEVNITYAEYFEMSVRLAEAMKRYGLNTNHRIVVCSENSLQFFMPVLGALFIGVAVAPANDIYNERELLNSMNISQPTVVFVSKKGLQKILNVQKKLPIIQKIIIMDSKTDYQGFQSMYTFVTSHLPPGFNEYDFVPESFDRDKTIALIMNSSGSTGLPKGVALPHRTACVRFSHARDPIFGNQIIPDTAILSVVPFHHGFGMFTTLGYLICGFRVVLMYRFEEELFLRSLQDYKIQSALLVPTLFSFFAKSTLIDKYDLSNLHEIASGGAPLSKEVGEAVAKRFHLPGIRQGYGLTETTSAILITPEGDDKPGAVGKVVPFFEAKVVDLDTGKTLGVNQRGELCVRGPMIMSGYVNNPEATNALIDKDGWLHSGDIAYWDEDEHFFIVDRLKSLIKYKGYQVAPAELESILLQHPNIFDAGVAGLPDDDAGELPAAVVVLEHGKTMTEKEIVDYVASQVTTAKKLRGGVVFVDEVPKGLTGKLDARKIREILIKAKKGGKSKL
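Biochemical qHTS of compounds, final roughly 60 µM downward over six points, against 10 nM purified firefly luciferase using Km concentrations of substrates (10 uM D-luciferin, 10 uM ATP) in Tris acetate pH 7.5 buffer; luminescence output.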
ELG1 genotox: genotoxicity induction in ELG1-luciferase HEK293T cells; Potency, µM (titrated, usually from 46 µM), inactives show at the top dose activity change, positive = activation, actives largely listed as activators; 330,000 tested, 1.3% active; AID 504466; HEK293T ELG1-luciferase reporter, luminescence, 16 h; also: % of control where 0% means no effect; nearly all actives have a fitted effect of over 60% in size
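Luminescence read-out: rising ELG1-luciferase signal, reflecting elevated ELG1 protein under genetic stress, flags genotoxic compounds. Cells were treated for 16 hr at 37 °C before ONE-Glo detection.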
Rab9 promoter act: Rab9 promoter activation; Huh7 Rab9 promoter-luciferase reporter, luminescence, 24 h; Potency, µM (titrated, usually from 9.22 µM), for the others: at the highest dose activation, negative = inhibition, most hits filed as activators; 320,000 tested, 2.8% active; also: % of control where 0% means no effect; nearly all actives have a fitted effect of over 60% in size
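Cells were plated at 1500 per well in reduced-serum medium with 10% FBS and left 2 h. Compound in DMSO was then added for 24 h at 37 °C. Reporter signal was read by luminescence after 10 min with luciferase detection reagent.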
SMN2 splice enh: SMN2 splice variant enhancement | HEK293 SMN2-luciferase splicing reporter, luminescence, 30-36 h | Potency, µM (highest dose often 46.1 µM), without a hit: at the top dose activity change, positive = activation, hits mostly activators | 210,000 tested, 2.8% active | AID 1458; also: % of control where 0% means no effect; nearly all actives have a fitted effect of over 55% in size
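HEK293 cells carry an SMN2 […]–luciferase reporter in which exon 7 inclusion puts luciferase in frame. Cells were plated 10-12 h before compound addition, then incubated 30-36 h at 37C. ONE-Glo luminescence was read; sodium butyrate at 4.5 mM final served as control.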
NPC1 prom act: activators of NPC1 promoter. Huh7 NPC1 promoter luciferase reporter, 24 h. Potency, µM (titrated, usually from 9.22 µM), without a hit: at the highest dose activation, hits mostly activators. 320,000 tested, 2.4% active; also: % of control where 0% means no effect; nearly all actives have a fitted effect of over 60% in size
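NPC1 promoter–luciferase Huh7 cells; 24 h compound; luminescence.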
An asterisk follows results filed as active; ? = inconclusive; . = no result shown; [ ] = remark or other dose. Hits are enriched below; roughly 7.4% of the tested compounds scored in any of these assays. Calls follow the shape of the dose curve; as a rule, active = well fitted curve in the direction sought with a large enough effect; inconclusive = small, poorly fitted or top-dose-only effect, or another doubt; inactive = no such curve, though single readings can be large; an effect the other way counts as inactive or inconclusive. Potency is read from the fitted curve at half-maximal effect.

SMILES	FLuc counter	ELG1 genotox	Rab9 promoter act	SMN2 splice enh	NPC1 prom act
CC(=O)c1ccc(NC(=O)c2ccc3nc(-c4ccco4)c(-c4ccco4)nc3c2)cc1	12µM*	-8%	-7%	14%	-8%
Cn1cc(C(=O)N/N=C/C(Br)=C/c2ccccc2)ccc1=O	19µM*	12%	4%	4%[1.84 µM]	1%
COc1cc(C(=O)Nc2nc3ccc(S(=O)(=O)N4CCOCC4)cc3s2)cc(OC)c1OC	-1%	-4%	-6%	-12%	-1%
Cc1ccc(S(=O)(=O)Nc2cccc(-c3ccc(N4CCCCCC4)nn3)c2)c(C)c1	11µM*	?	?	.	?
CCc1cccc(C)c1NC(=O)c1cnn(-c2ccc(F)cc2)c1-n1cccc1	-10%	.	.	.	.
O=C(O)CSc1nc(-c2ccccc2)nc2c1oc1ccccc12	21µM*	0%	-3%	-7%	3%
O=C(CSc1nc(O)c(C2CCCCC2)c(=O)[nH]1)NCC1CCCO1 (centres undefined)	15µM*	2%	10%	2%	-3%
O=C(Nc1ccc(-n2cnnn2)cc1)c1cccc(S(=O)(=O)N2CCCC2)c1	5%	-1%	-5%	.	2%
Cc1ccc(NS(=O)(=O)c2ccc(NC(=O)c3cccc(NC(=O)C(C)C)c3)cc2)cc1	2%	-12%	-6%	-11%	-4%
Cc1onc(-c2ccccc2Cl)c1C(=O)Nc1ccccc1O	0%	-9%	-2%	.	-3%
COc1cccc(C(=O)Nc2ccc(C(=O)O)cc2)c1	?	1%	0%	.	6%
COc1ccc(C(=O)Nc2nc3ccc(S(C)(=O)=O)cc3s2)cc1	?	3%	16%	6%	2%
COc1ccccc1CNC(=O)CN1C(=O)CCc2cc(S(=O)(=O)N3CCOCC3)ccc21	0%	.	.	.	.
COc1ccccc1OCCSc1nc2ccccc2n1CCC(=O)O	27µM*	6%	-2%	.	1%
O=C(CSc1ccccn1)Nc1ccc(Cl)c([N+](=O)[O-])c1	?	1%	2%	-1%	-7%
CC(OC(=O)c1ccc(NC(=O)CC#N)cc1)C(=O)Nc1ccc(Oc2ccccc2)cc1 (centres undefined)	1%	1%	3%	.	1%
CC(C)CC(=O)Nc1cccc(-c2nc3ccccc3[nH]2)c1	17µM*	-2%	-6%	?	2%
Cc1sc2nc(CSC(C)C(=O)N3CCOCC3)[nH]c(=O)c2c1C (centres undefined)	5%	-1%	0%	.	1%
Cc1oc(-c2cccc(Cl)c2)nc1CSc1nc2ncccc2[nH]1	-16%	.	.	.	.
Cn1cc(Br)c(C(=O)Nc2sc3c(c2C(N)=O)CCCC3)n1	3µM*	11%	?	.	7%
Cc1cc2oc3c(c(=O)c2cc1C)C1(C(=O)N(C)c2ccccc21)N(CCO)C3=O (centres undefined)	-1%	.	.	-3%	.
Cc1ccc(NC(=O)CCN2C(=O)C3CCCCC3C2=O)c(O)c1 (centres undefined)	2%	2%	-5%	.	0%
CCOC(=O)c1cnn(-c2cc(Oc3ccccc3)ncn2)c1N	-12%	6%	22%	-14%	25%
O=C(Nc1ccc(-c2cn3c(n2)SCC3)cc1)c1ccco1	8.5µM*	?	0.89µM*	.	2.5µM*
COc1ccc(C(=O)NC(CCSC)C(=O)N2CCCCCC2)cc1 (centres undefined)	0%	1%	-4%	.	-2%
SMILES	FLuc counter	ELG1 genotox	Rab9 promoter act	SMN2 splice enh	NPC1 prom act
COc1ccc2nc(NC(=O)c3cccc(S(=O)(=O)N4CCOCC4)c3)sc2c1	11µM*	0%	4%	-29%	0%
COc1ccc2nc(C)cc(N/N=C/c3cccc(OC)c3O)c2c1	17µM*	5%	0%	.	-4%
CCCCCc1nn2cc(-c3ccccc3)nc2s1	0.43µM*	.	.	7.1µM*	.
COc1cccc(/C=N/Nc2ncnc3scc(-c4ccccc4)c23)c1O	21µM*	-3%	-26%	-75%	-9%
CCOC(=O)C1=C(C)NC(C)=C(C(=O)OCC)C1c1ccc(O)cc1	3%	14%	12%	13µM*	0%
O=C(COC(=O)Cc1ccccc1F)Nc1ccc2c(c1)OCCO2	17µM*	-2%	-1%	7%	1%
C=CCN1C(=O)C(=O)N(Cc2nc3ccccc3s2)C1=O	8.5µM*	?	21%	.	-31%
COc1ccccc1C(=O)NC(=O)COC(=O)CNC(=O)c1ccccc1	10%	0%	1%	.	-5%
CC1CCCN(C(=O)c2cc3ccc4cccnc4c3[nH]2)C1 (centres undefined)	0.43µM*	.	.	.	.
